ATXN2 expr inh – ATXN2 expression inhibition. Potency, µM (doses to about 57 µM), without a hit: at the top dose activity change, negative = inhibition, usual class: inhibitors. hit rate 0.72% among 360,000. HEK-293 ATXN2-luciferase reporter, luminescence, 24 h; also: % is scaled to controls: 0 for no effect and ±100 for the full control effect; nearly all actives have a fitted effect of over 55% in size
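qHTS (up to 57 uM final) was run with 24 h compound exposure of reporter cells at 37 °C. Each well was multiplexed: SteadyGlo luminescence measured ATXN2-luciferase expression after a fluorogenic Gly-Phe-AFC viability readout (25 uM final).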
TDP1 cell CPT – DT40-hTDP1 cell growth loss with CPT; chicken DT40 Tdp1-/-;hTDP1 cells + 20 nM CPT, ATP luminescence, 48 h; hit rate 12% among 420,000; Potency, µM (highest dose often 46.2 µM), for inactives: at the top dose activity change, negative = growth inhibition, actives largely listed as inhibitors; also: % is scaled to controls: 0 for no effect and ±100 for the full control effect; nearly all actives have a fitted effect of over 55% in size
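Chicken DT40 Tdp1-/- cells stably complemented with human TDP1 were seeded at 400 cells/well in medium containing 20 nM camptothecin, exposed to pin-transferred compounds, and grown at 37 °C for at least 48 hr. Viability was read as ATP luminescence.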
ATXN viability – cell viability loss in ATXN counter-screen; S2 cells (HEK-293 line with an ATXN2-luciferase reporter) viability, CellTiter-Fluor protease fluorescence, 24 h; Potency, µM (top dose mostly 56.7 µM), actives largely listed as cytotoxic; hit rate 0.49% among 400,000; AID 651635; also: nearly all actives have a fitted effect of over 40% in size
TGFb inhibitor – TGF-b pathway inhibition. HepG2 CAGA-GFP TGF-b/SMAD3 reporter, GFP fluorescence, 18 h; TGF-beta stimulated, 500 pg/mL final. Potency, µM (doses to about 46.1 µM), for inactives: at the top dose activity, negative = inhibition, most hits filed as inhibitors. hit rate 1.2% among 410,000. AID 588855; also: % is scaled to controls: 0 for no effect and ±100 for the full control effect; nearly all actives have a fitted effect of over 65% in size
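Smad-responsive CAGA-GFP expression was quantified in HEPG2 cells exposed to compounds and 500 pg/mL final TGF-beta for 18 h at 37 degrees C; unstimulated wells defined full inhibition.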
DT40 TDP1 no CPT – qHTS for Inhibitors of human tyrosyl-DNA phosphodiesterase 1 (TDP1): qHTS in cells in absence of CPT | DT40 Tdp1-/- hTDP1 cells, no CPT, ATP luminescence, 48 h | Potency, µM (series often up to 46.2 µM), inactives show top-dose activity change, negative = growth inhibition, actives largely listed as inhibitors | hit rate 15% among 420,000; also: % is scaled to controls: 0 for no effect and ±100 for the full control effect; nearly all actives have a fitted effect of over 55% in size
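Seeded 400 DT40-hTDP1 cells/well (vehicle DMSO, no 20 nM CPT); pinned compounds; ≥48 hr at 37 °C; CellTiter-Glo luminescence as viability measure.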
HepG2 tox – counter-screen for TGF-b inhibitors: cytotoxicity in HepG2 cells. hit rate 0.76% among 410,000. HepG2 CAGA-GFP viability, ATP luminescence, 18 h. Potency, µM (series often up to 46.1 µM), without a hit: at the top dose activity change, negative = cytotoxicity, hits mostly cytotoxic. AID 588856
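HepG2 CAGA-GFP cells (1000/well, DMEM with 1% FBS) received compound, then TGF-beta at 500 pg/mL final, and were incubated 18 hours at 37 degrees C. Viability was read by CellTiter-Glo luminescence. Media-only wells were set as complete cell-killing and DMSO as no toxicity.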
An asterisk follows results filed as active; i = inactive; ? = inconclusive; nt = not tested or not shown; [ ] = another dose, or the depositor's remark. An excerpt weighted towards active compounds, which were near 17% of everything screened. Calls follow the shape of the dose curve; as a rule, active = well fitted curve in the direction sought with a large enough effect; inconclusive = small, poorly fitted or top-dose-only effect, or another doubt; inactive = no such curve, though single readings can be large; an effect the other way counts as inactive or inconclusive. Potency is read from the fitted curve at half-maximal effect.

SMILES	ATXN2 expr inh	TDP1 cell CPT	ATXN viability	TGFb inhibitor	DT40 TDP1 no CPT	HepG2 tox
COc1ccc(S(=O)(=O)N(Cc2ccccc2)c2ccccc2C(=O)Nc2ccccc2C(=O)NCc2ccco2)cc1	2.8%	?	i	?	5.8µM*	-11.7%
Cc1cccc(C)c1NC(=O)CNC(=O)c1c(C)nn(-c2ccccc2)c1Cl	-3.3%	-4.3%	i	-1.5%	0.0%	-0.9%
COc1ccc(-c2ccc(C(=O)Nc3cccc(Oc4ccccc4)c3)c3occc23)c(C)c1	-4.2%	23.1µM*	i	-6.0%	16.4µM*	-25.2%
O=C(/C=C/c1cccs1)N1CCCCC1	5.8%	-11.4%	i	-5.0%	-15.6%	0.9%
CC1CCCN(CCOCCOc2ccc(Cl)cc2Br)C1 (centres undefined)	?	?	?	?	17.8µM*	-37.3%
CCN(CCCNC(=O)COc1cc(=O)n(CC)c2ccccc12)c1ccccc1	39.1%	23.1µM*	i	0.5%	?	-39.4%
CCOc1ccc(S(=O)(=O)N(C)c2ccc(OCC(=O)Nc3nc4ccccc4s3)cc2)cc1	-13.4%	11.6µM*	i	?	9.2µM*	-28.9%
Fc1ccc(NC(=S)NNc2ncc(C(F)(F)F)cc2Cl)c(F)c1	14.1µM*	11.6µM*	i	?	13µM*	-131.3%
CCCCOc1ccc(CC(=O)N(C)O)cc1	nt	?	nt	16.5%	?	0.0%
Cc1nc(N2CCN(C(=O)c3cccs3)CC2)c2c3c(sc2n1)CCCC3	?	?	i	-23.4%	?	-4.2%
CC(=O)c1ccc(OCc2nnn(CC(=O)O)c2-c2ccccc2)cc1	14.9%	5.4%	i	-1.8%	5.8%	0.0%
C=CCc1cc(OC)ccc1OCCCCn1cncn1	nt	-19.1%	?	2.0%	-23.0%	-9.8%
O=C(NC1CC2CCCC(C1)N2C(=O)Nc1ccc(Cl)c(C(F)(F)F)c1)C1CC1 (centres undefined)	-13.5%	?	i	1.6%	16.4µM*	-35.1%
CN(C)c1ccc(-c2cncnc2NCCN2CCOCC2)cc1	nt	0.92µM*	nt	nt	1.16µM*	nt
COc1cccc(C(=O)Nc2cccc(-c3ccc(N4CCOCC4)nn3)c2)c1OC	-21.6%	?	nt	-1.9%	23.1µM*	-17.9%
NC(=S)N=Nc1c(O)n(Cc2ccc(Br)cc2)c2ccccc12	?	5.17µM*	?	?	4.61µM*	-52.3%
COc1ccccc1-c1noc(CCCC(=O)Nc2cccc(C(F)(F)F)c2)n1	?	?	?	12.6µM*	18.4µM*	-15.2%
CCCN1CCC(=O)N([C@H](CO)c2ccccc2)CC1	9.8%	-3.4%	i	4.2%	1.4%	-4.6%
Cc1c(C(=O)Nc2cccc(C(F)(F)F)c2)sc2nc[nH]c(=O)c12	nt	16.4µM*	nt	?	20.6µM*	-32.7%
COc1ccc(Cn2cc(F)c(=O)n(C)c2=O)cc1[N+](=O)[O-]	-8.2%	-0.5%	i	37.3%	-9.2%	-84.6%
O=C(NN1CCOCC1)c1ccc(Cl)c(Cl)c1	-14.5%	-15.0%	i	3.2%	17.6%	1.5%
Cc1oc(-c2ccccc2NC(=O)C2CCC2)nc1CNC(=O)c1cccc(C(F)(F)F)c1	nt	5.9%[9.04 µM]	?	nt	-24.5%	nt
CC1CN(S(=O)(=O)c2cccc(C(=O)Nc3ccccc3N3CCOCC3)c2)CC(C)O1 (centres undefined)	-11.3%	?	i	-28.9%	?	0.0%
CC1=C(C(=O)N2CCCCCC2)CC(CC(=O)NCCCCc2ccccc2)C(=O)N1Cc1ccccc1 (centres undefined)	-35.7%	18.4µM*	nt	-22.1%	20.6µM*	4.7%
COc1cc(C(=O)NCCc2csc(-c3ccc(Cl)cc3)n2)cc(OC)c1OC	20µM*	?	nt	-13.9%	20.6µM*	8.4%
SMILES	ATXN2 expr inh	TDP1 cell CPT	ATXN viability	TGFb inhibitor	DT40 TDP1 no CPT	HepG2 tox
COc1cccc(CNC(=O)Cn2nc(N3CCN(c4ccccc4OC)CC3)ccc2=O)c1	0.6%	18.4µM*	i	-8.5%	20.6µM*	-24.3%
CCOC(=O)C(NC(C)=O)C(O)c1ccc([N+](=O)[O-])cc1 (centres undefined)	5.6%	-2.0%	i	1.8%	-0.5%	15.6%
Cc1cc(NC(=O)Cn2nc(-c3cccs3)ccc2=O)cc(C)c1Br	-18.0%	29.1µM*	i	-0.4%	29.1µM*	-17.7%
CCOC(=O)c1ccc(Nc2nnc3nc(C)cc(C)n23)cc1	-7.4%	-8.5%	i	-5.2%	-7.3%	9.2%
CCn1cc(C(=O)NCCc2ccc(C)cc2)c(=O)c2cc(S(=O)(=O)N3CCCCC3)ccc21	0.1%	-10.2%	i	-5.7%	-9.5%	3.2%
COc1ccc(C2CC(c3ccccc3OC(=O)/C=C/c3ccccc3)=NN2C(C)=O)cc1 (centres undefined)	nt	-26.4%	i	-8.1%	?	-14.7%
O=C(NC(=S)NCCC1=CCCCC1)c1cncc(Br)c1	20.0%	3.2%	i	?	-6.7%	-52.2%
Cc1ccc2c(CN3CCN(C(=O)c4ccc(F)cc4)CC3)cc(=O)oc2c1	nt	18.4µM*	nt	?	-61.1%	-15.8%
CC(=O)Nc1cc[n+](C(C)C(=O)c2ccc(Cl)cc2)cc1 (centres undefined)	-20.0%[2.22 µM]	16.4µM*	i	-1.6%	16.4µM*	-18.2%
COC(=O)C1=C(C)N(c2ccc(C)cc2)/C(=C/c2cccs2)C1=O	-5.9%	?	?	2.1%	25.9µM*	-1.9%
CCCn1c(NC(=O)c2ccc(Cl)c(S(=O)(=O)N3CCCC3)c2)nc2ccccc21	-30.3%	23.1µM*	?	-7.3%	16.4µM*	-15.7%
O=C(COc1coc(CN2CCN(c3cccc(Cl)c3)CC2)cc1=O)NC1CCCC1	1.3%	?	i	-5.7%	14.6µM*	-3.2%
CC1(C)Cc2c(C#N)c(N3CCN(C(=O)c4ccco4)CC3)nc(-c3ccco3)c2CS1	-6.4%	-29.7%	i	-1.4%	?	-24.1%
COc1ccc(-c2coc3c(C(=O)Nc4cccnc4)cccc23)c(C)c1	-12.4%	18.4µM*	?	-7.3%	8.2µM*	-16.1%
CCOC(=O)c1ccc(N2C(=O)Cc3cc(OCC)c(OCC)cc3C2c2ccccc2)cc1 (centres undefined)	-20.9%	14.6µM*	i	?	13µM*	11.0%
Cc1ccc(-c2nn(-c3ccccc3)cc2C(=O)Nc2cccc(S(=O)(=O)NC3=NCCC3)c2)cc1	nt	2.5%	i	-9.1%	0.206µM*	-0.1%
CC(=O)c1ccc(NC(=O)COc2ccccc2-c2nc(-c3cccc(C)c3)no2)cc1	1.0%	-2.6%	i	-4.9%	-19.2%	-15.2%
O=C(NCCN1CCOCC1)c1ccccc1N1C(=O)[C@@H]2Cc3c([nH]c4ccccc34)C(c3ccc(F)cc3)N2C1=O (some centres undefined)	-2.6%	14.6µM*	i	8.6%	?	-23.7%

Screening results deposited in PubChem BioAssay by National Center for Advancing Translational Sciences (NCATS).
